# Screening data: PubChem BioAssay, National Center for Advancing Translational Sciences (NCATS)
# The list is not random: actives were taken first. Their share in the collection is about 2.3%.
# Giardia killer = Giardia lamblia killing; Giardia lamblia trophozoite viability; activity change, % at 7.66 µM, hits read low; 340,000 compounds, 0.15% hits; in the data active means activity change below about -80%; inconclusive means between about -30% and that limit;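 further: parasites exposed to compound for two days anaerobically before the ATP read; on the % scale 0 is the no-effect control and ±100 the full control effect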
#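 Giardia trophozoites, 100 cells per well, were exposed to compounds for 48 hrs at 37 deg C under anaerobic conditions; viability was then read as ATP content by bioluminescence after 15-30 min at room temperature.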
# TRPV1 agonist = agonists of human vanilloid receptor 1 (TRPV1); Q8NER1; TRPV1-expressing cells, Fluo-8 calcium influx, agonist mode; activation, % at 8.33 µM; 320,000 compounds, 0.19% hits; in the data active means activation above about 80%; inconclusive means between about 30% and that limit; further: 0% is about no effect
# Target sequence (Q8NER1 whole entry, looked up): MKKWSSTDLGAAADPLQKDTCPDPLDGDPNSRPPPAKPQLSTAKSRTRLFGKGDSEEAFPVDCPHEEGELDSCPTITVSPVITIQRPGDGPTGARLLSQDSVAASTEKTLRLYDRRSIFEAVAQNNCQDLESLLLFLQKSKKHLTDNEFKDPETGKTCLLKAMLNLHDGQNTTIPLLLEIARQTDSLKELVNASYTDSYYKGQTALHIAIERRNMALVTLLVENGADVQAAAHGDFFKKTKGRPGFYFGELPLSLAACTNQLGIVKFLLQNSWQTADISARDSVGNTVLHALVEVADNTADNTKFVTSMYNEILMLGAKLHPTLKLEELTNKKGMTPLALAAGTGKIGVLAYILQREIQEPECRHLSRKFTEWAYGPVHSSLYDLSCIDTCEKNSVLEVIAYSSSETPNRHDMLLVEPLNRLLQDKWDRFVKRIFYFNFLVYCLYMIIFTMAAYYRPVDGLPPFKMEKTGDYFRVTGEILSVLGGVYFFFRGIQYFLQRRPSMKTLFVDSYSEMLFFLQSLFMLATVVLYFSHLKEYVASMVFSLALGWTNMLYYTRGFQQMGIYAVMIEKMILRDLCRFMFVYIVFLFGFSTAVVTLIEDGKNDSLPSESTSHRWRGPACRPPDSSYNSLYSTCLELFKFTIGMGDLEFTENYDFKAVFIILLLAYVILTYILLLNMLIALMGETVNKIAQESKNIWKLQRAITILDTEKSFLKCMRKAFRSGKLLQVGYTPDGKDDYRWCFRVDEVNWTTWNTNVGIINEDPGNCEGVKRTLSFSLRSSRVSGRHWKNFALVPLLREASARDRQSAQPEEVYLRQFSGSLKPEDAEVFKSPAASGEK
#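 Cells expressing TRPV1 were dye-loaded with Fluo-8 and read kinetically: 10 s baseline, 3 min after compound (agonist portion), then 2 min after EC20 capsaicin (allosteric enhancer portion). Calcium-bound dye fluorescence at 480/520 nm.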
# FUS yeast rescue = suppressors of FUS proteinopathy in yeast. S. cerevisiae FUS-expressing, growth rescue, OD600, 24 h. Potency, µM (doses to about 76.6 µM), hits mostly activators. 390,000 compounds, 0.24% hits. AID 1347120;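 further: potency means the concentration at half of the fitted maximal effect; plate controls were DMSO vehicle for no effect and reference control for full effect; nearly all actives have a fitted effect of over 55% in size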
#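 Absorbance at 600 nm, taken 24hr after compound addition, measured rescue of FUS-yeast growth at 30C. Induction used 2% galactose with seeding at OD 0.005. Controls: CP55940 from 92uM final, DMSO only.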
# ELG1 repair inh = blocks ELG1-dependent DNA repair in HEK293T cells; HEK293T ELG1-luciferase reporter, luminescence, 16 h; DNA damage induced by 5-fluorouridine; Potency, µM (titrated, usually from 46.1 µM), inactives show top-dose activity change, negative = inhibition, usual class: inhibitors; 330,000 compounds, 2.3% hits; further: potency means the concentration at half of the fitted maximal effect; on the % scale 0 is the no-effect control and ±100 the full control effect; nearly all actives have a fitted effect of over 55% in size
#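 5-Fluorouridine DNA damage + compound/DMSO, 2,000 cells/well, 16 h, 37 °C/5% CO2. ONE-Glo, 30 min RT, luminescence. Readout = decrease in reporter signal.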
# TRPV1 potentiator = enhances activation of the human vanilloid receptor TRPV1; TRPV1-expressing cells, Fluo-8 calcium influx, capsaicin EC20 potentiation; potentiation, % at 8.33 µM; 320,000 compounds, 0.02% hits; AID 540277; in the data active means potentiation above about 80%; inconclusive means between about 30% and that limit; further: 0% is about no effect
#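 Cells expressing TRPV1 were dye-loaded with Fluo-8 and read kinetically: 10 s baseline, 3 min after compound (agonist portion), then 2 min after EC20 capsaicin (allosteric enhancer portion). Calcium-bound dye fluorescence at 480/520 nm.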
# ELG1 FLuc counter = luciferase inhibition in cell-free luciferin readout for ELG1 hits. 350 compounds, 3% hits. Potency, µM (titrated, usually from 46.1 µM), inactives show at the top dose activity change, negative = inhibition, actives largely listed as inhibitors. AID 624247. shares compounds with ELG1 repair inh. cell-free firefly luciferase luminescence counter-screen, ViewLux; further: potency means the concentration at half of the fitted maximal effect; on the % scale 0 is the no-effect control and ±100 the full control effect
# ELG1-Luc inh = human ELG1 repair inhibition, luciferase-tagged ELG1 confirmation | AID 624248 | HEK293T ELG1-luciferase levels, luminescence; cells co-treated with 5-fluorouridine | shares compounds with ELG1 repair inh | 670 compounds, 68% hits | Potency, µM (highest dose often 46.1 µM), for inactives: at the highest dose activity change, negative = inhibition, hits mostly inhibitors; further: potency means the concentration at half of the fitted maximal effect; on the % scale 0 is the no-effect control and ±100 the full control effect; nearly all actives have a fitted effect of over 55% in size
# ELG1-Luc MMS = MMS-stimulated human ELG1 repair inhibition, confirmed; shares compounds with ELG1 repair inh; HEK293T luciferase-tagged ELG1 level, MMS stimulated; Potency, µM (titrated, usually from 46.1 µM), for the others: top-dose activity change, negative = inhibition, hits mostly inhibitors; 670 compounds, 53% hits; AID 624249; further: potency means the concentration at half of the fitted maximal effect; on the % scale 0 is the no-effect control and ±100 the full control effect; nearly all actives have a fitted effect of over 60% in size
# ELG1 5FU viab = confirmation of ELG1 repair inhibitors: viability with 5FU. shares compounds with ELG1 repair inh. cell viability with 5-FU, ELG1-dependent repair. Potency, µM (series often up to 46.1 µM), without a hit: at the top dose activity change, negative = viability loss, hits mostly cytotoxic. 670 tested, under 10 active;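 further: ELG1-luc HEK293T cells cotreated with 5-fluorouridine at 10 µM final; potency means the concentration at half of the fitted maximal effect; viability measured 16 h after compound addition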
# ELG1 MMS viab = confirmation of ELG1 repair inhibitors: viability with MMS. shares compounds with ELG1 repair inh. 670 compounds, 33% hits. Cell viability with MMS, ELG1-dependent DNA repair. Potency, µM (doses to about 46.1 µM), without a hit: at the highest dose activity change, negative = viability loss, most hits filed as cytotoxic. AID 624251;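 further: ELG1-luc HEK293T cells co-treated with 10 µM MMS; potency means the concentration at half of the fitted maximal effect; viability read 16 h after compound addition; on the % scale 0 is the no-effect control and ±100 the full control effect; nearly all actives have a fitted effect of over 60% in size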
# ELG1 unstim viab = counter-screen for ELG1 repair inhibitors: unstimulated cell viability. 900 compounds, 8% hits. AID 624252. shares compounds with ELG1 repair inh. Potency, µM (doses to about 45.9 µM), inactives show at the highest dose activity change, negative = loss of viability, actives largely listed as cytotoxic. cell viability counter-screen, unstimulated, luminescence;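 further: potency means the concentration at half of the fitted maximal effect; compound exposure lasted 16 hours before reading; on the % scale 0 is the no-effect control and ±100 the full control effect; nearly all actives have a fitted effect of over 55% in size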
# FLuc biochem = inhibits purified firefly luciferase, counter-screen for ELG1 hits; 350 compounds, 10% hits; shares compounds with ELG1 repair inh; Potency, µM (doses to about 57.5 µM), for the others: at the highest dose activity, negative = inhibition, most hits filed as inhibitors; AID 624253; purified firefly luciferase, luminescence counter-screen; further: potency means the concentration at half of the fitted maximal effect; on the % scale 0 is the no-effect control and ±100 the full control effect
# An asterisk follows results filed as active; i = inactive; ? = inconclusive; · = no result shown. Unless noted, the call rests on the fitted dose curve; in most records, active means well fitted curve in the direction sought with a large enough effect; inconclusive means small, poorly fitted or top-dose-only effect, or another doubt; inactive means no such curve, though single readings can be large; an effect the other way counts as inactive or inconclusive.
SMILES,Giardia killer,TRPV1 agonist,FUS yeast rescue,ELG1 repair inh,TRPV1 potentiator,ELG1 FLuc counter,ELG1 unstim viab,FLuc biochem,others
COc1ccc(NC(=O)CN2CCN(c3ccccc3F)CC2)c(OC)c1,·,·,i,·,·,·,·,·,
CCOc1ccccc1NC(=O)Cn1cc(C(=O)c2ccc(Cl)cc2)c(=O)c2ccc(C)nc21,·,·,i,·,·,·,·,·,
Oc1ccccc1CC=NC1CCCCC1,13,·,·,·,·,·,·,·,
CCc1cc2c(-c3ccccc3)cc(=O)oc2c2c1OCN(Cc1ccc(F)cc1)C2,·,·,i,·,·,·,·,·,
O=C(c1ccc2c(=O)n(-c3ccccc3)c(=O)[nH]c2c1)N1CCN(Cc2cccs2)CC1,0,·,·,·,·,·,·,·,
Nc1n[nH]c2c1C1(CCCCC1)Cc1ccccc1-2,-16,0,i,0%,5,·,·,·,
O=C1CCC/C1=c1\s/c(=C\c2cccnc2)c(=O)n1-c1ccccc1,0,?,i,13µM*,-26,-6%,-17%,-4%,ELG1-Luc inh=8.9µM*;ELG1-Luc MMS=?;ELG1 5FU viab=9%;ELG1 MMS viab=-9%
ClC(Cl)c1nnc(-c2ccccc2)c(-c2c[nH]c3ccccc23)n1,-19,4,·,-13%,8,·,·,·,
Cc1ccc(O)c(NC(=O)CCSc2nc(-c3ccco3)cc(C(F)(F)F)n2)c1,·,·,i,·,·,·,·,·,
O=C(NCc1cccnc1)/C(=C/c1ccc(-c2ccc(Cl)cc2)o1)S(=O)(=O)c1ccccc1,-4,-1,i,?,16,·,·,·,
Cc1nc2ccc(C(=O)NCCc3c[nH]c4ccccc34)cn2c1N(C)C(=O)CCc1ccccc1,·,·,i,·,·,·,·,·,
COc1cccc(-c2cc(NCc3cccs3)ncn2)c1,·,·,·,·,·,67%,-3%,3.7µM*,
COc1ccc(C2N3CC4(C)CN2CC(c2ccccc2)(C3)C4=O)cc1 (stereo not drawn),·,·,i,·,·,·,·,·,
Cc1ccc(CCNC(=O)C2CCCN(S(=O)(=O)c3c(C)noc3C)C2)cc1 (stereo not drawn),-12,1,i,?,-8,·,·,·,
CCn1c(=O)cc(OCC(=O)N(C)c2cc(Cl)ccc2C)c2ccccc21,·,·,i,·,·,·,·,·,
COc1ccc(OCC(=O)OCc2cc(=O)n3nc(C4CC4)sc3n2)cc1,·,·,i,·,·,·,·,·,
COc1cc(C(=O)NCc2ccccc2)cc(Br)c1OC,22,-12,i,3.7µM*,10,·,6%,·,ELG1-Luc inh=?;ELG1-Luc MMS=-6%;ELG1 5FU viab=?;ELG1 MMS viab=12%
